Experimental data from PubChem BioAssay (EPA / NIEHS).
Values joined by “and” are separate entries in the source; they are usually repeats but may differ in a detail not shown here. Equal entries are not always repeated. Results filed as inconclusive are left out. Active and inactive are the calls of the source. How the source made its calls, unless noted: active means hit-call score of the fitted dose curve at least 0.9, where 1 is the maximum; inactive means score below 0.9.

Key:
[1] = biological target: Retinoic acid receptor RXR-alpha (Homo sapiens) (UniProt P19793); experiment: ATG_RXRa_TRANS: Attagene TRANS-FACTORIAL HepG2 Assay for human Retinoid X Receptor alpha (RXRa) (AID 2283012; active means hit-call score of the fitted dose curve at least 0.9, where 1 is the maximum)
How it was run: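 Cells (HepG2) carried transiently transfected GAL4-responsive reporter units. Following a 24 h chemical incubation, reporter mRNA induction was read via RT-PCR fragment analysis; DMSO served as negative control and baseline.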

[2] = biological target: human Retinoid X Receptor beta (RXRb), RXRB (gene 6257) (UniProt P28702); experiment: ATG_RXRb_TRANS: Attagene TRANS-FACTORIAL HepG2 Assay for human Retinoid X Receptor beta (RXRb) (AID 2283013; active means hit-call score of the fitted dose curve at least 0.9, where 1 is the maximum)
How it was run: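 Multiplexed TRANS reporter assay in HepG2; 24 h dosing; reporter mRNA by RT-PCR/CE fluorescence; gain-of-signal relative to DMSO.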

[3] = read-out: E-selectin (Homo sapiens) (UniProt P16581); experiment: BSK_3C_Eselectin: BioMAP Diversity Plus: 3C Assay for Eselectin Biomarker Activity (AID 2283015); conditions: primary human endothelial cells (HUVEC); actives raise or lower the signal
How it was run: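 Endpoint derived by bidirectional fitting against DMSO vehicle; signal is ELISA-detected E-selectin from primary HUVEC at 24 h post-dosing, with parallel SRB staining (0.1% SRB, 560 nm) flagging cytotoxicity.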

[4] = read-out: Monocyte Chemoattractant Protein-1 (MCP1), CCL2 (gene 6347); experiment: BSK_3C_MCP1: BioMAP Diversity Plus: 3C Assay for Monocyte Chemoattractant Protein-1 (MCP1) Biomarker Activity (AID 2283017); conditions: primary human endothelial cells (HUVEC); actives raise or lower the signal
How it was run: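 Using human vascular primary endothelium, researchers measured MCP-1 by ELISA 24 h after treatment, with DMSO serving as negative control for bidirectional fitting.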

[5] = read-out: Monocyte Chemoattractant Protein-1 (MCP1), CCL2 (gene 6347); experiment: BSK_4H_MCP1: BioMAP Diversity Plus: 4H Assay for Monocyte Chemoattractant Protein-1 (MCP1) Biomarker Activity (AID 2283018); conditions: primary human endothelial cells (HUVEC); actives raise or lower the signal
How it was run: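 Readout: MCP-1 ELISA on compound-treated HUVEC, sampled 24 h post-dosing. Baseline and negative control DMSO; bidirectional fit. Overt toxicity checked alongside by sulforhodamine B protein staining at time of biomarker measurement.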

[6] = read-out: Human Leukocyte Antigen - DR isotype (HLADR), HLA-DRA (gene 3122); experiment: BSK_3C_HLADR: BioMAP Diversity Plus: 3C Assay for Human Leukocyte Antigen - DR isotype (HLADR) Biomarker Activity (AID 2283019); conditions: primary human endothelial cells (HUVEC); actives raise or lower the signal
How it was run: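 Compound added to primary HUVEC cultures, 24 h incubation, then HLA-DR determined by ELISA; endpoint derived by bidirectional fitting relative to DMSO negative control.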

[7] = read-out: Interleukin-8 (IL8), CXCL8 (gene 3576); experiment: BSK_3C_IL8: BioMAP Diversity Plus: 3C Assay for Interleukin-8 (IL8) Biomarker Activity (AID 2283020); conditions: primary human endothelial cells (HUVEC); actives raise or lower the signal
How it was run: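 Human vascular endothelial cells (umbilical vein) in the 3C system; IL-8 level detected by ELISA at 24 h post-dose, with DMSO as baseline.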

[8] = read-out: Monokine induced gamma interferon (MIG), CXCL9 (gene 4283); experiment: BSK_3C_MIG: BioMAP Diversity Plus: 3C Assay for Monokine induced gamma interferon (MIG) Biomarker Activity (AID 2283021); conditions: primary human endothelial cells (HUVEC); actives raise or lower the signal;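 on AC50: MIG protein level measured by immunoassay in the treated endothelial cultures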
How it was run: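 After 24 h of treatment, human umbilical vein endothelial cultures (3C system) had their MIG biomarker level determined by ELISA, with DMSO serving as negative control.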

[9] = read-out: Interleukin-1 alpha (IL1a), IL1A (gene 3552); experiment: BSK_BE3C_IL1a: BioMAP Diversity Plus: BE3C Assay for Interleukin-1 alpha (IL1a) Biomarker Activity (AID 2283016); conditions: primary human bronchial epithelial cells; actives raise or lower the signal
How it was run: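 Cultures of primary human bronchial epithelial cells receive test chemical. After 24 h, IL-1a is quantified by ELISA, while parallel wells are fixed in TCA and SRB-stained for total protein. Changes in either direction are fitted relative to DMSO.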

[10] = biological target: human Vitamin D Receptor (VDR), VDR (gene 7421) (UniProt P11473); experiment: ATG_VDR_TRANS: Attagene TRANS-FACTORIAL HepG2 Assay for human Vitamin D Receptor (VDR) (AID 2283022; active means hit-call score of the fitted dose curve at least 0.9, where 1 is the maximum)
How it was run: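 Multiplexed TRANS reporter in HepG2; 24 h treatment; reporter mRNA by RT-PCR plus capillary electrophoresis; upregulation scored relative to DMSO.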

Measured: AC50

E-selectin (Homo sapiens), sequence (P16581 whole entry, looked up): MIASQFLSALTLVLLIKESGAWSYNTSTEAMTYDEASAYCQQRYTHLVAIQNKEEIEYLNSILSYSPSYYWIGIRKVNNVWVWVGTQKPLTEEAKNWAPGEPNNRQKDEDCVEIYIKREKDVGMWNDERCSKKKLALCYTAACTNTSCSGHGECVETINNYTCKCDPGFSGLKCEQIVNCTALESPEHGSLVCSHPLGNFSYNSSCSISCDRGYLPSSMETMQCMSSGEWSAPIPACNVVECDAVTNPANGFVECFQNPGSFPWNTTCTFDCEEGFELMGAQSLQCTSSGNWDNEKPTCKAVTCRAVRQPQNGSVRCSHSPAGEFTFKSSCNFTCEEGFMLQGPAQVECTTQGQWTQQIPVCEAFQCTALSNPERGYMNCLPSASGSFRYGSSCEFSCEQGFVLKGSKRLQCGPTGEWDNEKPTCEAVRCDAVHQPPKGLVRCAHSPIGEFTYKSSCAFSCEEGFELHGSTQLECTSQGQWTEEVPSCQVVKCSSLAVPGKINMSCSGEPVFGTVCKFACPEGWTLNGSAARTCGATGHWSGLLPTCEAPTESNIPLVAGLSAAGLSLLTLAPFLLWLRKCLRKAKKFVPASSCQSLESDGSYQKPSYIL
human Retinoid X Receptor beta (RXRb), RXRB (gene 6257), sequence (P28702 whole entry, looked up): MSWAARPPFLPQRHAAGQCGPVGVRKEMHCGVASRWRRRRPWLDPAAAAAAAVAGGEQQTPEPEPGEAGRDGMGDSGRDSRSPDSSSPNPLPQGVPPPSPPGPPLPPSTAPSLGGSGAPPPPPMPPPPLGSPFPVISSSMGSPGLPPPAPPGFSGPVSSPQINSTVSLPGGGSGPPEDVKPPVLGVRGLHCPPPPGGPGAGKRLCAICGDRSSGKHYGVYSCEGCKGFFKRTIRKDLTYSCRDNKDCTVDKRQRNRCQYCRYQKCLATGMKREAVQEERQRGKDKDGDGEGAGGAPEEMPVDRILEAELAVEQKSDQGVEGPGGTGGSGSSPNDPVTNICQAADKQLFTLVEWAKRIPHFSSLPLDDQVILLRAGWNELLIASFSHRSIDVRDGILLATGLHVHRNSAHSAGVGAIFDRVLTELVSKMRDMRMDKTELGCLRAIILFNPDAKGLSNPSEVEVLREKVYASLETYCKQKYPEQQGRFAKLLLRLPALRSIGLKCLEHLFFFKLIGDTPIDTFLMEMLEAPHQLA
Retinoic acid receptor RXR-alpha (Homo sapiens), sequence (P19793 whole entry, looked up, the tested form may be a part): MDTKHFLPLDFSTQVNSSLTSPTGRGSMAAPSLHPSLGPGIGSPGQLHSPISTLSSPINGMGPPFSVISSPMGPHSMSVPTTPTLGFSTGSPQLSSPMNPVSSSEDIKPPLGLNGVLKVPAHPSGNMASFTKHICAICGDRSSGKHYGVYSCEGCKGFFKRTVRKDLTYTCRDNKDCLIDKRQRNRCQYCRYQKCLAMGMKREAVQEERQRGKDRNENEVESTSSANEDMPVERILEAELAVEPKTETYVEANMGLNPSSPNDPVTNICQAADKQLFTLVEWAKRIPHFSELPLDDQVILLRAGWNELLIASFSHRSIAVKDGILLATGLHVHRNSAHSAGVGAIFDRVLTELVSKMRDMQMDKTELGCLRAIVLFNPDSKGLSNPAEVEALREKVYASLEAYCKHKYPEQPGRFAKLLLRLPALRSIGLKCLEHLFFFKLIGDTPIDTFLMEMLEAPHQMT
human Vitamin D Receptor (VDR), VDR (gene 7421), sequence (P11473 whole entry, looked up): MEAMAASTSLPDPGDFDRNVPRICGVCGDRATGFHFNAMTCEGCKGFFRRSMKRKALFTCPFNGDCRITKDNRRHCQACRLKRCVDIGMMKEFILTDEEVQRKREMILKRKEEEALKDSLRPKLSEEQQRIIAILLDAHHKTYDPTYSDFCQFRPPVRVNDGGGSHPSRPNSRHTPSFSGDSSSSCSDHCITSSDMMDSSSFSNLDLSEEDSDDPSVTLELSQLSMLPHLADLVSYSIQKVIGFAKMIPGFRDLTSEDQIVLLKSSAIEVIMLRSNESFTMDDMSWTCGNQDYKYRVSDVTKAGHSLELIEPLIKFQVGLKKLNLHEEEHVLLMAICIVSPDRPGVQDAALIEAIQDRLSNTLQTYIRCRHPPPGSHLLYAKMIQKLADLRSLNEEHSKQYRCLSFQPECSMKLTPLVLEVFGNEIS

COC(=O)[C@H]1[C@H]2C[C@@H]3c4[nH]c5cc(OC)ccc5c4CCN3C[C@H]2C[C@@H](OC(=O)c2cc(OC)c(OC)c(OC)c2)[C@@H]1OC
active: [3] 16.9 µM | [4] 16.9 µM | [5] 5.85 µM | [6] 25.8 µM | [7] 16.9 µM
inactive: [1] | [2] | [8]

O=C1O[C@H]([C@H](O)CO)C(O)=C1O
not listed: [5] | [10]
inactive: all other assays above

CCCCC(CC)COC(=O)CCCCCCCC(=O)OCC(CC)CCCC (centres undefined)
not listed: [5] | [10]
inactive: all other assays above

Cc1ccc(C(C)(C)C)c(O)c1
active: [2] 23.3 µM | [3] 34.5 µM | [4] 34.7 µM
not listed: [5] | [10]
inactive: all other assays above

CCCCc1nc2cccnc2n1Cc1ccc(-c2ccccc2-c2nnn[nH]2)cc1
not listed: [10]
inactive: all other assays above

CC(=O)O
not listed: [5] | [10]
inactive: all other assays above

Cc1cc(SC2=C(O)C[C@@](CCc3ccc(N)cc3)(C(C)C)OC2=O)c(C(C)(C)C)cc1CO
not listed: [10]
inactive: all other assays above

CC(=O)O[C@]1(C(C)=O)CC[C@H]2[C@@H]3C=C(Cl)C4=CC(=O)[C@@H]5C[C@@H]5[C@]4(C)[C@H]3CC[C@@]21C
active: [9] 32.8 µM | [6] 33.4 µM
not listed: [5] | [10]
inactive: all other assays above

COc1ccc(OC(F)(F)F)cc1CN[C@H]1CCCN[C@H]1c1ccccc1
active: [3] 9.58 µM | [4] 20 µM | [6] 32.8 µM
not listed: [10]
inactive: all other assays above

O=C1CCCCC1
not listed: [10]
inactive: all other assays above

NCCOCCOCCN
not listed: [5] | [10]
inactive: all other assays above

CCCCC(CC)CO (centres undefined)
not listed: [10]
inactive: all other assays above

CC(C)OC(=O)C(C)(C)Oc1ccc(C(=O)c2ccc(Cl)cc2)cc1
active: [2] 26.9 µM | [4] 30.2 µM | [6] 14.2 µM | [7] 14.1 µM
inactive: [1] | [3] | [9] | [8]

Oc1ccccc1O
active: [3] 1.73 µM | [4] 4.66 µM | [6] 5.45 µM
not listed: [5] | [10]
inactive: all other assays above

CCCC[C@H]1CN(CC2CCOCC2)C(=O)OC12CCN(C1(C)CCN(C(=O)c3c(C)ncnc3C)CC1)CC2
not listed: [10]
inactive: all other assays above

O=C(O)c1cccnc1
not listed: [10]
inactive: all other assays above

CC(C)(O)c1ccc(CNC(=O)c2cccnc2Oc2ccc(F)cc2)cc1
not listed: [9] | [10]
inactive: all other assays above

CC(=O)OC1CC(C)OC(C)O1 (centres undefined)
not listed: [10]
inactive: all other assays above

CCCCCCC(C=O)=Cc1ccccc1
active: [2] 65.6 µM and 39.1 µM | [3] 37.7 µM | [4] 35 µM | [6] 36.7 µM | [7] 30.1 µM | [8] 36.3 µM
inactive: [1] | [9] | [5]

O=NO
not listed: [10]
inactive: all other assays above

O=C(O)CN(CC(=O)O)CC(=O)O
not listed: [10]
inactive: all other assays above

CC(C)c1cccc(C(C)C)c1
active: [2] 100 µM
not listed: [5] | [10]
inactive: all other assays above

CS(=O)(=O)c1ccc([C@@H](C[C@H]2CCC(=O)C2)C(=O)Nc2cnccn2)cc1Cl
not listed: [5] | [10]
inactive: all other assays above

CCCCOC(=O)CCCCC(=O)OCCCC
not listed: [10]
inactive: all other assays above

Nc1nc(Cl)nc2c1ncn2[C@H]1C[C@H](O)[C@@H](CO)O1
not listed: [10]
inactive: all other assays above

CCc1nc(N)nc(N)c1-c1ccc(Cl)cc1
not listed: [5] | [10]
inactive: all other assays above

CN(C)C(=O)NC1(c2ccccc2)CCN(CCC[C@]2(c3ccc(Cl)c(Cl)c3)CCCN(C(=O)c3ccccc3)C2)CC1
active: [1] 3.94 µM | [2] 4.3 µM | [4] 7.06 µM | [7] 7.16 µM
not listed: [10]
inactive: all other assays above

CCN(CC)CCOc1ccc(C(=C(Cl)c2ccccc2)c2ccccc2)cc1
active: [3] 14.3 µM | [9] 18.9 µM | [4] 11.6 µM | [6] 7.41 µM | [7] 10.9 µM | [8] 15.1 µM
inactive: [1] | [2]

COc1ccc(C(=O)Nc2nc3ccccc3c(NCc3ccccc3)c2C#N)cc1
not listed: [5] | [10]
inactive: all other assays above

O=Cc1ccccc1C=O
not listed: [1] | [10]
inactive: all other assays above

N[C@@H](Cc1c[nH]c2ccccc12)C(=O)O
not listed: [1] | [5] | [10]
inactive: all other assays above

O=C1OC(c2ccc(O)cc2)(c2ccc(O)cc2)c2ccccc21
inactive: [1] | [3] | [7] | [8]
active: [4] 14.1 µM | [5] 20 µM | [6] 31.1 µM

NC(=Nc1ccccc1)Nc1ccccc1
not listed: [9] | [10]
inactive: all other assays above

CCC(C)N(C)C(=O)c1cc2ccccc2c(-c2ccccc2Cl)n1 (centres undefined)
not listed: [2] | [10]
inactive: all other assays above

S=c1[nH]c2ccccc2s1
not listed: [2] | [5] | [9]
inactive: all other assays above

CCCCCCCCCC[N+](C)(C)[O-]
not listed: [5] | [9] | [10]
inactive: all other assays above

CC(N)=O
not listed: [2] | [10]
inactive: all other assays above

CN(C)C(=O)NC1(c2ccccc2)CCN(CC[C@@]2(c3ccc(F)c(F)c3)CN(C(=O)c3ccccc3)CCO2)CC1
not listed: [2] | [5] | [10]
inactive: all other assays above

CCOCCOCCO
not listed: [2] | [10]
inactive: all other assays above

O=C(NS(=O)(=O)/C=C/c1cccs1)c1ccc(F)cc1Br
inactive: [1] | [3] | [4] | [6] | [7] | [8]

Cn1cnc2c1c(=O)[nH]c(=O)n2C
inactive: [1] | [3] | [4] | [6] | [7] | [8]

NC1CCCCC1
not listed: [1] | [5] | [10]
inactive: all other assays above

CCc1cc(C2=C(C(=O)O)N(c3ccccc3C(F)(F)F)S(=O)(=O)c3ccccc32)cc2c1OCO2
inactive: [1] | [3] | [4] | [7] | [8]
active: [6] 24.8 µM

O=C1NC(=O)C(c2ccccc2)(c2ccccc2)N1
not listed: [2] | [10]
inactive: all other assays above

CCCCCCCCCCCCCCOS(=O)(=O)O
not listed: [5] | [9] | [10]
inactive: all other assays above

CC(C)COC(=O)CCCCC(=O)OCC(C)C
not listed: [1] | [10]
inactive: all other assays above

C=CCCCCCCCCCCCC
active: [2] 59.1 µM
not listed: [5] | [9]
inactive: all other assays above

CN(C)CCCN1c2ccccc2Sc2ccc(Cl)cc21
inactive: [1]
active: [3] 33 µM | [4] 30.4 µM | [5] 4.5 µM | [6] 29.1 µM | [7] 20 µM | [8] 32.2 µM
